# High-throughput results from PubChem.
# nsP2pro primary: inhibitors of chikungunya virus nsP2 protease; Potency, µM (series often up to 24.9 µM), for the others: top-dose activity change, negative = inhibition, hits mostly inhibitors; AID 1964107; 1.1% of 31,000 active; Q8JUX6; FRET peptide cleavage, nsP2pro, fluorescence 1 h; further: nearly all actives have a fitted effect of over 60% in size
# Target sequence (Q8JUX6 whole entry, looked up): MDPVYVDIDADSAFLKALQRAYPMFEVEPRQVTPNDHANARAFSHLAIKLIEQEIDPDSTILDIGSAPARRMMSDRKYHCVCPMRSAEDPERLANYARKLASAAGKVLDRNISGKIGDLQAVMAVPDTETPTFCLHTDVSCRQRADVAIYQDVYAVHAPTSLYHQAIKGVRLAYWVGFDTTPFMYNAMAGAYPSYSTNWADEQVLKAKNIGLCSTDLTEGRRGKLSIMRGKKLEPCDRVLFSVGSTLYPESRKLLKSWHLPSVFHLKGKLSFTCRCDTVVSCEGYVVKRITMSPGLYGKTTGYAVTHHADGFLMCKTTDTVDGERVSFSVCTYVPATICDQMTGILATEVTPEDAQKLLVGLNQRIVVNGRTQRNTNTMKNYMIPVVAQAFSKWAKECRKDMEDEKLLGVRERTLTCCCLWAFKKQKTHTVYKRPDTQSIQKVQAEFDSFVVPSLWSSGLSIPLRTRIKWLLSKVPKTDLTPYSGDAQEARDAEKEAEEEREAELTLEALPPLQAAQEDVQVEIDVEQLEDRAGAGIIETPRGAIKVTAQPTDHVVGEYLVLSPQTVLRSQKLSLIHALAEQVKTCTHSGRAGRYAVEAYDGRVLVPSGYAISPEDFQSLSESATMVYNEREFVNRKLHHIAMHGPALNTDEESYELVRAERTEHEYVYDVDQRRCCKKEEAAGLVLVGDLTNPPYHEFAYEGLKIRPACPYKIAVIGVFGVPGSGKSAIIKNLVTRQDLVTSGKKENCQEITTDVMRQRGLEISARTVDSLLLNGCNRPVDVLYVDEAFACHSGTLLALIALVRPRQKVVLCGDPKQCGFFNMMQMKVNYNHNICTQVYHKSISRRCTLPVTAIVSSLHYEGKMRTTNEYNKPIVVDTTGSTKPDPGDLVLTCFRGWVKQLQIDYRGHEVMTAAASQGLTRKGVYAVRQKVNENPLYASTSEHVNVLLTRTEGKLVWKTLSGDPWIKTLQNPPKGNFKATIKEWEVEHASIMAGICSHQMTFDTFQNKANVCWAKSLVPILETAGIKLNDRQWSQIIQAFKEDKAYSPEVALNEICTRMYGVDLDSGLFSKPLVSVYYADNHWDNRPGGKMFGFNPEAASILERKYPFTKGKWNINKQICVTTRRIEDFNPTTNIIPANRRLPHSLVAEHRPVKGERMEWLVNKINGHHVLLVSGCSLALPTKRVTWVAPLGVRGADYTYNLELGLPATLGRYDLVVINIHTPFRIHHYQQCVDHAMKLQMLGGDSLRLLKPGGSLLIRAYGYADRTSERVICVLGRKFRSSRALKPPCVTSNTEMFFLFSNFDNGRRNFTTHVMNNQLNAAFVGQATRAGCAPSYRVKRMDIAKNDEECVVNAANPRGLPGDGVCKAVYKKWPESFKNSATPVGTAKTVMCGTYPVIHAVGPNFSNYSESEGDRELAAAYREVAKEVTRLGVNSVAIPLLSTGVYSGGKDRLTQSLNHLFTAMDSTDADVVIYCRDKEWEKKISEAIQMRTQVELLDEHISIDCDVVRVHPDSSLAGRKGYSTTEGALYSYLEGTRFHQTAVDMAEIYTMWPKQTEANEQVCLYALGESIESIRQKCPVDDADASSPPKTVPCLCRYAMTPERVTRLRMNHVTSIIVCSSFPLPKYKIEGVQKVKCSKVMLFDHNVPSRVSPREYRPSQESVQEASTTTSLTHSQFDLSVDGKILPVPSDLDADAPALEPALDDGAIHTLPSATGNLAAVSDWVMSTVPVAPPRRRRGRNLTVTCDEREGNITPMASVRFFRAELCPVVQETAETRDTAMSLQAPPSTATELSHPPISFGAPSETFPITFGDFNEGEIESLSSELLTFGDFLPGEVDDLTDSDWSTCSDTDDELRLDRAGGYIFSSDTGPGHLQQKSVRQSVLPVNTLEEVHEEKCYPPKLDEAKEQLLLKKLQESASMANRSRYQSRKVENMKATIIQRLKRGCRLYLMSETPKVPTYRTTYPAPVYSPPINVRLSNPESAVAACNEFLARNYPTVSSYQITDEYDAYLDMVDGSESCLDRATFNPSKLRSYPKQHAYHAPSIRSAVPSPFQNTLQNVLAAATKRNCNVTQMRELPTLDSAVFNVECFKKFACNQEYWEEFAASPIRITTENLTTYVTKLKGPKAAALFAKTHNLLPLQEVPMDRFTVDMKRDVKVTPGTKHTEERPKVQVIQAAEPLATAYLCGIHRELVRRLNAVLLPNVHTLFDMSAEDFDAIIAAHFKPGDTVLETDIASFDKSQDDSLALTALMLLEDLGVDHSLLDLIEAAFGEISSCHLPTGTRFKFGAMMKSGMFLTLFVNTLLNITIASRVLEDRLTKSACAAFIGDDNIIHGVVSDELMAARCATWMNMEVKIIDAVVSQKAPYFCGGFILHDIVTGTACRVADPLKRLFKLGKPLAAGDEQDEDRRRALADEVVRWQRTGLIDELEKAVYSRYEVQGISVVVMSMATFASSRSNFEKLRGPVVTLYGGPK
#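 FRET cleavage of 2.5 uM peptide 2 by 150 nM CHIKV protease domain at pH 8.0 (Tris, Tween 20). Compounds at 7 concentrations (up to 25 uM) preincubated 15 min. Fluorescence read after 1 h at room temperature.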
# CHIKV nsP2 cell: cell-based CHIKV nsP2 protease inhibition, secondary; shares compounds with nsP2pro primary; 10% of 450 active; Potency, µM (titrated, usually from 51.1 µM), for the others: at the highest dose activity change, negative = inhibition, usual class: inhibitors; cell-based CHIKV nsP2 protease reporter assay; AID 1964100; further: nearly all actives have a fitted effect of over 70% in size
# NSP2 full ctr: selectivity test for CHIKV nsP2 protease inhibitors: full-length NSP2; Full-length CHIKV NSP2 protease enzymatic counterscreen; shares compounds with nsP2pro primary; 39% of 410 active; Potency, µM (top dose mostly 50.7 µM), for inactives: at the highest dose activity change, negative = inhibition, usual class: inhibitors; further: nearly all actives have a fitted effect of over 65% in size
# Furin counter: human furin inhibition, counterscreen for nsP2pro inhibitors; shares compounds with nsP2pro primary; 6% of 410 active; Potency, µM (top dose mostly 50.6 µM), inactives show at the highest dose activity change, negative = inhibition, actives largely listed as inhibitors; Recombinant human furin enzymatic counterscreen, fluorogenic substrate
# NS23 peptide cs: blocks CHIKV nsP2 protease cleavage of endogenous NS2/3 peptide | shares compounds with nsP2pro primary | Purified CHIKV nsP2 protease, endogenous NS2/3 peptide cleavage | Potency, µM (titrated, usually from 51 µM), for inactives: at the highest dose activity change, negative = inhibition, hits mostly inhibitors | 34% of 410 active; further: nearly all actives have a fitted effect of over 55% in size
# Papain counter: papain protease inhibition, counterscreen for nsP2pro inhibitors; shares compounds with nsP2pro primary; purified papain protease activity, enzymatic inhibition; Potency, µM (highest dose often 51 µM), for inactives: at the highest dose activity change, negative = inhibition, most hits filed as inhibitors; 5% of 410 active; AID 1964104
# nsP2pro conf qHTS: CHIKV nsP2 protease inhibition, confirmatory qHTS; shares compounds with nsP2pro primary; CHIKV nsP2 protease enzymatic activity, qHTS; Potency, µM (doses to about 25.5 µM), inactives show at the top dose activity change, negative = inhibition, most hits filed as inhibitors; 43% of 410 active; AID 1964105; further: nearly all actives have a fitted effect of over 75% in size
# HCV NS3 4A cs: HCV NS3/4A protease inhibition, counterscreen | HCV NS3/4A protease biochemical counterscreen | Potency, µM (series often up to 50.9 µM), hits mostly inhibitors | 20% of 410 active | shares compounds with nsP2pro primary | AID 1964106; further: nearly all actives have a fitted effect of over 55% in size
# * = called active by the depositor; i = inactive; ? = inconclusive; ! = not active in a repeat; [ ] = another dose, or the depositor's remark. This is one part of a sample in which hits are shown more often than they occur. The call rests on the fitted dose curve. On the % scale 0 is the no-effect control and ±100 the full control effect; potency means the concentration at half of the fitted maximal effect.
SMILES,nsP2pro primary,others
C[C@@H]1O[C@@H](O[C@H]2[C@@H]3C=CO[C@@H](O[C@@H]4O[C@H](CO)[C@@H](O)[C@H](O)[C@H]4O)[C@@H]3[C@@]3(CO)O[C@@H]23)[C@H](OC(=O)/C=C/c2ccc(O)c(O)c2)[C@H](O)[C@H]1O,?,CHIKV nsP2 cell=-3%[17.6 µM];NSP2 full ctr=-2%[17.3 µM];Furin counter=-9%[17.3 µM];NS23 peptide cs=-13%[17.2 µM];Papain counter=-12%[17.2 µM];nsP2pro conf qHTS=-24%[8.62 µM];HCV NS3 4A cs=i
c1ccc(-c2nc(C3CCOCC3)no2)c(OC2CCN(C3CCCC3)C2)c1 (centres undefined),-9%,
CCCCCCCC/C=C/CCCCCCCC(=O)O,-24%,
Cc1cc(=O)n(CC(=O)Nc2ccc3c(c2)OCCO3)c(N2CCc3ccccc3C2)n1,1%,
CCCCC1C(=O)N(C)CCN1c1nc2c(s1)c(C)nn2C (centres undefined),i,
C[N+](C)(C)CC(O)CC(=O)O (centres undefined),-5%,
Cc1ccnc(NC(=S)Nc2cccc(C(F)(F)F)c2)c1,2%,
C=C(C)[C@@H]1CC[C@]2(C)CC[C@]3(C)[C@H](CC[C@@H]4[C@@]5(C)CC[C@H](O)C(C)(C)[C@@H]5CC[C@]43C)[C@@H]12,-22%[10 µM],
Cc1cccc(NC(=O)c2cc(-c3ccc(C)c(C)c3)nc3ccccc23)c1,1%,
Cc1ncc(CO)c(C=O)c1O,0%,
Clc1ccccc1CSc1nnc(C2CCNCC2)o1,12%,
Cc1ccc(NC(=O)CSc2nc(-c3cccs3)nc3cc(=O)[nH]n23)cc1C,-7%,
COc1cccc(-c2nc(-c3ccc(C(=O)O)cc3)no2)c1,i,
CC1CCN(CCNC(=O)c2cc3cn(C(C)C)cc3s2)CC1,5%,
COc1cc(OC)c(C(CC(=O)N2CC(C)CC(C)C2)c2ccc3c(c2)OCO3)c(OCC#N)c1 (centres undefined),i,
COCC(=O)N[C@@H]1CCC[C@@H](C(=O)NC2CC2)CC(=O)N(C)C1,i,
O=C(NCc1ccc(F)cc1)[C@@H]1C[C@@H](c2cccc(C(F)(F)F)c2)N(CC2CCOCC2)C1,i,
COc1ccc(OC)c(N2C(=O)C(Cl)=C(N3CCCCC3)C2=O)c1,?,CHIKV nsP2 cell=-11%;NSP2 full ctr=16µM*;Furin counter=-7%;NS23 peptide cs=?;Papain counter=-18%;nsP2pro conf qHTS=7.1µM*;HCV NS3 4A cs=i
COc1ccc2nc(-c3cccc(NC(C)=O)c3)sc2c1,i,
CCCCN(C)C(=O)Cn1nc(-c2cccc(C)c2)ccc1=O,5%,
c1c2c(cc3c1OCO3)-c1cc3ccc4c(c3c[n+]1CC2)OCO4,?,CHIKV nsP2 cell=-6%;NSP2 full ctr=?;Furin counter=4.1µM*;NS23 peptide cs=?;Papain counter=-22%;nsP2pro conf qHTS=?;HCV NS3 4A cs=i
COc1cc(O)c(C(=O)Nc2nc(C(=O)NCCN(C(C)C)C(C)C)cs2)cc1OC,-23%,
O=C(Nc1ccc(Br)cc1)c1ccc(Br)c(S(=O)(=O)N2CCCCC2)c1,-4%,
C[C@@H]1COCCN1c1cc(=O)n2c(n1)N(Cc1cncc(Cl)c1)[C@H](C(F)(F)F)CC2,-6%,
O=C(c1cccc(OC2CN(C3CCSCC3)C2)c1)N1CCCC1,i,
SMILES,nsP2pro primary,others
COc1ccc(NC(=O)N2C[C@@H]3C[C@H](C2)c2c(NC(=O)CSC)ccc(=O)n2C3)cc1,-2%,
O=C(c1ccc2ncccc2c1)N1CCOC(c2ccc(Cl)c(Cl)c2)C1 (centres undefined),3%,
CC1(C)C=Cc2c(ccc3c2[N+]([O-])=C2C3(O)CC34NC(=O)C5(CCCN5C3=O)CC4C2(C)C)O1 (centres undefined),-22%[10 µM],
CCN1CCN(C(=O)C2CCc3ncc(-c4ccsc4)n3C2)CC1 (centres undefined),i,
Cc1cc(-c2ccc(/C=C3\SC(=Nc4ccc(Cl)c(C(=O)O)c4)NC3=O)o2)c([N+](=O)[O-])cc1C,-23%,
COCCNC(=O)C1CCC(=O)N1C1CCNCC1 (centres undefined),3%,
COc1ccc(-c2cc3n(n2)CCCN(C(=O)c2cc(CN4CCOCC4)on2)C3)cc1,16%,
C[C@@H]1NC(=O)[C@@H]2CCCN2C(=O)[C@H](CC(N)=O)NC(=O)[C@@H]2CSSC[C@H](N)C(=O)N[C@H]3CSSC[C@H](NC1=O)C(=O)N[C@@H]([C@@H](C)O)C(=O)NCC(=O)N[C@H](C(=O)N[C@@H](Cc1ccc(O)cc1)C(=O)O)CSSC[C@H](NC(=O)[C@H](Cc1ccc(O)cc1)NC(=O)[C@H](CCC(=O)O)NC3=O)C(=O)N2,42%[10 µM],
COc1ccc(CC(=O)Nc2sc3c(c2C(=O)Nc2ccccc2)CCCCC3)cc1,-11%,
CC[C@H]1OC(=O)C[C@@H](OC(C)=O)[C@H](C)[C@@H](O[C@@H]2O[C@H](C)[C@@H](O[C@H]3C[C@@](C)(O)[C@@H](OC(=O)CC(C)C)[C@H](C)O3)[C@H](N(C)C)[C@H]2O)[C@@H](CC=O)C[C@@H](C)C(=O)/C=C/C(C)=C/[C@@H]1CO[C@@H]1O[C@H](C)[C@@H](O)[C@@H](OC)[C@H]1OC,14%,
O=C(Cc1nnc(-c2ccncc2)s1)Nc1ccc(F)c(C(F)(F)F)c1,i,
Oc1cc(NCc2ccc(Cl)cc2)cc2cccnc12,3%,
Cc1cccc(N2CCN(c3ccc(C(=O)O)cc3NC(=O)c3cccc(Cl)c3)CC2C)c1 (centres undefined),?,CHIKV nsP2 cell=13%;NSP2 full ctr=0%;Furin counter=-25%;NS23 peptide cs=18µM*;Papain counter=?;nsP2pro conf qHTS=8µM*;HCV NS3 4A cs=?
CN1C(=O)C(c2ccccc2)CC12CCN(S(=O)(=O)N(C)C)CC2 (centres undefined),i,
COc1cc2c(cc1OC)[C@H]1C[C@@H](OC(=O)[C@@H](N)C(C)C)[C@H](CC(C)C)CN1CC2,-27%,
Cc1cc(C=CC#N)cc(C)c1Nc1nc(Nc2ccc3c(c2)OCO3)c2[nH]cnc2n1,2%,
CO/N=C(/C(=O)N[C@@H]1C(=O)N2C(C(=O)O)=C(CSC(=O)c3ccco3)CS[C@H]12)c1csc(N)n1,11µM*!,CHIKV nsP2 cell=-8%;NSP2 full ctr=-5%;Furin counter=-5%;NS23 peptide cs=9%;Papain counter=?;nsP2pro conf qHTS=-10%;HCV NS3 4A cs=i
CN1Cc2ccc(C(=O)Nc3ccc4cn[nH]c4c3)cc2OCC1=O,-5%[39.2 µM],
O=C(CCC[C@@H]1[C@H]2CCCN3CCC[C@@H](CN1C(=O)c1ccccc1F)[C@@H]23)N1CCOCC1,-2%,
